These results are taken from PubChem BioAssay (NCI).

Structures are written as SMILES. Compounds without any hit were thinned out: in the full panel of roughly 83,000, 20% have a hit.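 Interpretation: 100, growth as untreated; towards 0, rising growth inhibition; 0, no net growth; 0 to -100, cell death. Compounds scoring below 10 were considered active.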 Unmarked numbers belong to inactive results. Activity calls are given as the source filed them.

Assay in all cases: NCI-60 one-dose screen, 48 h (100 = growth as untreated, 0 = no growth, -100 = all killed)
Common to all, as to conditions: 10 µM unless noted

Assay [1] concerns SK-MEL-2 melanoma.
Assay [2] concerns SN12C renal.
The subject of assay [3] is UO-31 renal.
For assay [4], the system named is ACHN renal.
Assay [5] deals with CAKI-1 renal.
Assay [6] has as its system A498 renal.
The test system of assay [7] is CCRF-CEM leukemia.
In assay [8] the test system is MOLT-4 leukemia.
Assay [9] relates to TK-10 renal.

Take `FC(F)(F)c1cc(CNc2nc(Cl)ncc2Br)cc(C(F)(F)F)c1`: the growth in [1] was 83.6%; in assay [2] it was 89.3%; in assay [3], 67.1%; in [4], 94.5%; in assay [5], 76.5%; in assay [6] it was 80.2%. In addition, the growth in [7] is 81.4%; in assay [8] it was 82.4%.

Take `NC(=O)c1cc(I)ccc1NC(=O)COc1ccccc1`: the growth is 34.5% in [1]; 37.4% in assay [2]; 52.7% in [3]; 43.8% in assay [4]; 55.1% in assay [5]; 4.14% (active) in assay [6]. Further, the growth in assay [7] was 4.81% (active); in [8], 4.74% (active).

Turning to `CCCCCCCCCCCC(=O)[O][Sn]([CH2]CCC)([CH2]CCC)[CH2]CCC`, the growth was -90.5% (active) in [1]; -93.5% (active) in assay [2]; -97.9% (active) in assay [3]; -95.2% (active) in assay [4]; -97.8% (active) in assay [5]; -86% (active) in assay [6]. Besides, in [8], the growth was -27% (active).

Take `COc1cc2cc(Oc3ccc(NC(=O)Nc4ccc(Cl)c(C(F)(F)F)c4)cc3)c(C)nc2cc1OCCN1CCCCC1`: the growth in assay [1] was 95.3%; in assay [2], -84.7% (active); in [3] it was -90.1% (active); in [4], -100% (active); in assay [5], 15.4%; in [6], 64.2%. For the same molecule, the results for the growth in assay [7] and in [8] were 3.86% (active) and -37.2% (active), respectively.

For the molecule `O=C1NC(=S)S/C1=C\c1cccc([N+](=O)[O-])c1`, the growth in [1] is 103%; in assay [2] it was 94.1%; in [3], 65.1%; in [4] it was 89.2%; in assay [5], 87.5%; in [6], 96.1%. In addition, the growth is 78.2% in assay [7] and 85.5% in assay [8].

On to `Cc1nc2cc(Nc3nc(N4CCOCC4)nc(N4CCN(C)CC4)n3)ccc2n1Cc1ccccc1`, for which the growth in assay [1] is 106%; in [2], 101%; in assay [3], 81.7%; in assay [4] it was 96.6%; in assay [5] it was 93.3%; in assay [6], 92.4%. In addition, the growth in [7] was 96.2%; in [8], 91.8%.

On to `COc1cc(/C=C2\C(=O)Nc3ccccc32)cc(OC)c1O`, for which the growth in assay [1] is 50.4%; in assay [2] it was 77%; in assay [3], 60%; in assay [4], 77%; in assay [5], 37.7%; in assay [6], 52.5%. The growth is 26.7% in assay [7] and 0.624% (active) in assay [8].

For `Clc1ccc2c(N3CCN(c4ccnc(NC5CCCCC5)n4)CC3)ccnc2c1`, the growth in assay [1] was 72.9%; in assay [3] it was 22.4%; in assay [9], 61.1%; in [4] it was 45.5%; in [5] it was 57.8%; in assay [6] it was -40.7% (active). Besides, the growth is 8.39% (active) in assay [7] and -3.75% (active) in assay [8].

Turning to `Cn1c2ccccc2c2nn(Cc3ccccc3)c(=O)nc21`, the growth is 103% in [1]; 107% in assay [2]; 75.1% in [3]; 88.5% in assay [4]; 94.7% in assay [5]; 104% in [6]. For the same molecule, the growth in assay [7] is 102%; in assay [8], 105%.

With `Cc1ccc(C(=O)Nc2ccccc2N)cc1`, the growth is 57.5% in assay [1]; 64% in assay [2]; 37.4% in assay [3]; 87.7% in assay [4]; 54.9% in [6]; 4.67% (active) in [7]. Besides, in assay [8], the growth is 30.9%.

In the case of `COc1ccc(NC(=O)COc2ccccc2)c(C(N)=O)c1`, the growth was 35.9% in [1]; 44.4% in assay [2]; 57% in [3]; 55.7% in [4]; 9.39% (active) in [6]; 6.03% (active) in assay [7]. The growth in [8] was 20.1%.

Consider `Cn1c2c(cc(S(=O)(=O)c3ccccc3)c1=O)CCc1c-2cnn1-c1ccccc1Cl`, for which the growth in assay [1] is 105%; in [2] it was 97.8%; in [3], -16% (active); in [4] it was -31% (active); in [5], 54.7%; in assay [6] it was 86.5%. Also, the growth in assay [7] is 96.4%; in assay [8], 90.7%.

In the case of `O=C(Nc1ccccc1O)c1ccc(NS(=O)(=O)c2cccc3cccnc23)cc1`, the growth in assay [1] was 23.6%; in [2], 61.2%; in assay [3], 20.8%; in [4] it was 52.1%; in [5], 44.7%; in [6], 45.5%. Further, the growth in assay [7] was 33.1%; in assay [8], 28.5%.

In the case of `CN1CCn2c(c(Sc3ccc(C(=O)NO)cc3)c3ccccc32)C1=O`, the growth in [1] was -43.3% (active); in assay [2] it was -3% (active); in assay [3], 59%; in assay [4], 36.6%; in assay [5], 50.5%; in assay [6], 4.23% (active). The growth in assay [7] is -6.26% (active); in [8], 1.98% (active).

For the molecule `COc1c(Cl)ccc2c(-c3nc4cc(Cl)c(F)cc4s3)cc(=O)oc12`, the growth in [1] is 37.7%; in [2], 96.3%; in assay [3] it was -88.8% (active); in assay [4], 47.8%; in assay [5], 34.4%; in [6], 107%. Moreover, the growth in assay [7] is -68% (active); in assay [8], 44.3%.
